The target of assay [1] is Lysosomal acid glucosylceramidase (Homo sapiens) (UniProt P04062). Kind of assay: Glucocerebrosidase-p2 (AID 348; in the data active = potency below about 10 µM; also: potency is read from the fitted curve at half-maximal effect). The note with it: purified GBA, blue fluorogenic substrate, 40 min. The gist of the method: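 Normal human glucocerebrosidase (0.2 nM) with blue fluorogenic substrate (80 uM final) in citrate/phosphate pH 5.9 with 10mM sodium taurocholate, 0.01% tween-20; 40 min RT, NaOH/glycine stop; fluorescence Ex 365/Em 440; AC50 from a titration from 0.6 nM upwards.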

Assay [2] in a line: Stat Signaling Pathway (AID 446; active = well fitted curve in either direction with a large enough effect, not every such curve was filed as active;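 also: ME-180 cervical cancer cells given 40 pM IL-6 alongside compound; SIE-controlled beta-lactamase reporter measured as 460/530 nm FRET emission ratio; % is scaled to controls: 0 for no effect and ±100 for the full control effect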). The note with it: ME-180 SIE beta-lactamase reporter, IL-6 stimulated, 5 h; at 7.69 µM (top of the series) unless noted. The essentials: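 Compound effects on IL-6-induced STAT reporter activity were measured in ME-180 cells. After overnight culture, cells were co-treated with 40 pM IL-6 for 5 hrs before beta-lactamase substrate loading at room temperature.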

Assay [3] concerns the target Glucocorticoid receptor (Homo sapiens) (UniProt P04150). The assay is described as follows: GR-EFC Redistribution (AID 451; calls by dose curve; also: potency is read from the fitted curve at half-maximal effect). The note with it: CHO-K1 GR-EFC translocation, beta-gal luminescence, 2 h. The essentials: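 Translocation of GR-ED fusion to nuclear EA restores b-gal, read by luminescence after 1 h room-temperature detection. Engineered CHO-K1 biosensor cells, 1,000/well, exposed 2 h at 37 C to titrations up to 46 uM final.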

The target in assay [4] is Mitogen-activated protein kinase 10 (Mus musculus) (UniProt Q61831). The assay is described as follows: JNK3 AlphaScreen Assay (AID 530; active = well fitted curve in either direction with a large enough effect, not every such curve was filed as active;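 also: kinase came from lysate of stimulated human HepG2 cells; signal reports phosphorylation of biotinylated GST-cJun 1-79 at Ser73 with 10 µM ATP; % is scaled to controls: 0 for no effect and ±100 for the full control effect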). The essentials:
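qHTS titrations with 15 min compound pre-incubation before adding ATP (10 uM final). Read-out: AlphaScreen of Ser73-phosphorylated biotin-GST-cJun using HepG2 lysate JNK3 activated by IL-1β and TNFα.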
In general terms: Alpha assays give light when donor and acceptor beads are brought close together.

Assay [5] is described as follows: qHTS Assay for Lipid Storage Modulators (AID 1519; calls by dose curve). The conditions noted are these: Drosophila S3 cells, BODIPY lipid droplet/cell ratio, laser cytometry, cells loaded with oleic acid; for activity change, negative = inhibition: at 57.5 µM (top of the series). The gist of the method:
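Cells seeded at 5,000 per well were treated with compounds over a concentration series and loaded with oleic acid (400 uM, as added). Lipid droplet fluorescence (488 nm excitation, 500-530 nm channel) was read by laser-scanning cytometry and normalized to 20 uM Triacsin C.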
(Quantitative high-throughput screening tests each substance at several concentrations.)

Assay [6] can be described thus: Primary qHTS for small molecule stabilizers of the endoplasmic reticulum resident proteome: Secreted ER Calcium Modulated Protein (SERCaMP) assay (AID 1508630). Also: % is scaled to controls: 0 for no effect and ±100 for the full control effect. The essentials:
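The SH-SY5Y reporter protocol was run at 3 concentrations up to 38.3 uM (primary) or 11 concentrations (follow-up): 16 h compound, 100 nM thapsigargin for 4 h, then extracellular luciferase luminescence.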

Assay [7] in a line: AP1 Signaling Pathway (AID 357; active = well fitted curve in either direction with a large enough effect, not every such curve was filed as active;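 also: ME-180 reporter cells stimulated with EGF at its EC50 level; % is scaled to controls: 0 for no effect and ±100 for the full control effect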). The note with it: ME-180 (cervical carcinoma) AP-1-bla reporter, EGF-induced, beta-lactamase ratio, 5 h; at 7.69 µM (top of the series) unless noted. The gist of the method: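 Beta-lactamase reporter under AP-1 response element, ME-180 background. Stimulus: EC50 EGF. Compound exposure 5 h, 37 °C. Detection: CCF4, 2.5 h RT, 460/530 nm. Values: AC50 from titration.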

Assay [8] has as its target Cytochrome P450 1A2 (Homo sapiens) (UniProt P05177). The assay is described as follows: p450-cyp1a2 (AID 410; calls by dose curve; also: potency is read from the fitted curve at half-maximal effect;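 as to activity change, negative = inhibition: -100% = full effect of reference inhibitor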). The essentials:
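Luminescent demethylation readout: Luciferin-ME (100uM, equal to Km) turned over by 20nM CYP1A2 for 60 min at room temperature after NADPH regeneration addition, following 10 min compound preincubation. Normalization used 57 uM furafylline as full inhibition.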

Assay [9] can be described thus: NFAT Signaling Pathway (AID 444; active = well fitted curve in either direction with a large enough effect, not every such curve was filed as active). The note with it: Jurkat NFAT-bla M1, carbachol, beta-lactamase ratio, 5 h; at 7.69 µM (top of the series) unless noted. The gist of the method: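 Read-out: CCF4 FRET ratio (460 nm/530 nm) after 1 h RT dye loading, used for %activity and AC50 from titration series. Cells: Jurkat NFAT-β-lactamase/M1 line, treated with compound plus 1 uM carbachol for 5 h, 37 °C.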

Assay [10] has as its target 3',5'-cyclic-AMP phosphodiesterase 4B (Homo sapiens) (UniProt Q07343). Kind of assay: qHTS Assay for Inhibitors of PDE-IV (AID 607; active = well fitted activation curve with a large enough effect in the main read-out, with a control signal flat, not every such curve was filed as active; also: % of control where 0% means no effect). The gist of the method: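 ACTOne HEK293 cells carry a modified cAMP-gated CNG channel and express endogenous PDE4; plated 1000 cells/well, compounds up to 22.9 uM final. Membrane-potential dye fluorescence (ex 535/em 590) was read; parental cells received 10 uM forskolin + 100 uM RO 20-1724.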

The target in assay [11] is Glucocorticoid receptor (Homo sapiens) (UniProt P04150). Kind of assay: GR-GFP Redistribution (AID 450;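 active = compounds whose dose series gives a full or clear partial fitted curve of increased nuclear translocation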; also: potency is read from the fitted curve at half-maximal effect). The conditions noted are these: U2OS GR-GFP nuclear translocation, laser cytometry, 2 h.
A short description of assay [12]: Confirmation and Secondary Assay for Modulators of Hemoglobin Beta Chain Splicing at IVS2 654 locus (AID 910).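 Also: HeLa cells stably carrying EGFP split by mutant beta-globin IVS2-654 intron; per-well total GFP intensity by laser scanning cytometry after 2-day treatment; % of control where 0% means no effect.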 The essentials: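 Readout: per-well total peak green fluorescence (488 nm ex, 500–520 nm em) from objects 5–250 µm, reflecting correct splicing of an EGFP-654 reporter. Compounds were applied for 2 days at 37 °C to overnight-plated HeLa EGFP-654 cells; controls were DMSO and 500 nM IVS2-654 PNA.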

Assay [13] has as its target Cytochrome P450 3A4 (Homo sapiens) (UniProt P08684). Kind of assay: qHTS Assay for Activators of Cytochrome P450 3A4 (AID 885). Also: nearly all actives have a fitted effect of over 65% in size. The gist of the method: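 CYP3A4 activity: Luciferin-PPXE O-dealkylation, 25uM substrate, 200mM KPO4, RT throughout. Read-out is luciferase luminescence; higher values reflect activation.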
Assay [14] shares this target. The assay is described as follows: qHTS Assay for Inhibitors and Substrates of Cytochrome P450 3A4 (AID 884). Also: potency is read from the fitted curve at half-maximal effect; nearly all actives have a fitted effect of over 50% in size. The gist of the method:
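Luminescent readout of luciferin produced by CYP3A4 (20 nM) dealkylation of Luciferin-PPXE, 25 uM (its KM). NADPH-driven reaction ran 60 min at RT after 10 min compound preincubation; data scaled to 57 uM ketoconazole as 100% inhibition.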

For assay [15], the target named is Ubiquitin carboxyl-terminal hydrolase 1 (Homo sapiens) (UniProt O94782). The assay is described as follows: Inhibitors of USP1/UAF1: Pilot qHTS (AID 504865).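 Also: rhodamine fluorescence freed from ubiquitin-rhodamine substrate followed over time; top concentration of the series differs between compounds; % is scaled to controls: 0 for no effect and ±100 for the full control effect; nearly all actives have a fitted effect of over 35% in size.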 The gist of the method:
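Deubiquitinase activity followed as kinetic rhodamine fluorescence release from 150 nM Ub-Rho. 1 nM USP1/UAF1 with compound, after 15 min room-temperature preincubation, in HEPES pH 7.8 buffer containing TCEP, EDTA, BSA and Tween-20.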

Setting [16] is: measured here: cell count channel max response.
Where [17] appears, read: measured here: lipid channel max response.

Inconclusive results are not listed. The source made the active and inactive calls. Unless noted, calls follow the shape of the dose curve; as a rule, active = well fitted curve in the direction sought with a large enough effect; inconclusive = small, poorly fitted or top-dose-only effect, or another doubt; inactive = no such curve, though single readings can be large; an effect the other way counts as inactive or inconclusive.

Sequence of Cytochrome P450 1A2 (Homo sapiens) (P05177 whole entry, looked up): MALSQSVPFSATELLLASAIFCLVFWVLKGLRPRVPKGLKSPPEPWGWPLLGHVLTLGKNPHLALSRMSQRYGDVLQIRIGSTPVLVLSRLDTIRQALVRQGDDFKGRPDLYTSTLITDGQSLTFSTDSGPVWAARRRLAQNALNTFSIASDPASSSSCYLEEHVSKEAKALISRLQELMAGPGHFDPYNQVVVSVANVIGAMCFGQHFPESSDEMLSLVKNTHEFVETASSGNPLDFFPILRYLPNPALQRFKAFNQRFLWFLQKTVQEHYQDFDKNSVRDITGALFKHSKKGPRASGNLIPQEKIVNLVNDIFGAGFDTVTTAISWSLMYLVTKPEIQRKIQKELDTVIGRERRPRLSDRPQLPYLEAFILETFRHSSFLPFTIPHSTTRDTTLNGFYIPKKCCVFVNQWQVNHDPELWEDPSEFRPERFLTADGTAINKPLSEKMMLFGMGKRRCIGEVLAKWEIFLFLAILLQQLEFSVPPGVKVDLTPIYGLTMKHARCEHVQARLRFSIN
Sequence of Cytochrome P450 3A4 (Homo sapiens) (P08684 whole entry, looked up): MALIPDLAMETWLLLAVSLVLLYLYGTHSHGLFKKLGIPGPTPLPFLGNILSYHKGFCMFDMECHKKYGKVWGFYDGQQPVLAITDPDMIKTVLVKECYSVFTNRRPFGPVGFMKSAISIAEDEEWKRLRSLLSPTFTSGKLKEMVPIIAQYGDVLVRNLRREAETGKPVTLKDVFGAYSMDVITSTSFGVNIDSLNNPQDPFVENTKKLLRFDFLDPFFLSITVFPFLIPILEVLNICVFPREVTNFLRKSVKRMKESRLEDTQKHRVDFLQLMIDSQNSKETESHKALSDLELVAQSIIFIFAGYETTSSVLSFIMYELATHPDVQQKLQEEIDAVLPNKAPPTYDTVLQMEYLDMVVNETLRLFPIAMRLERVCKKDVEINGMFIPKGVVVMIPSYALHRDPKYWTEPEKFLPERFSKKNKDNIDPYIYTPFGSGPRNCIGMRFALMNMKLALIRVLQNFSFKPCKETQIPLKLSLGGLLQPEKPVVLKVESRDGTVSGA
Sequence of 3',5'-cyclic-AMP phosphodiesterase 4B (Homo sapiens) (Q07343 whole entry, looked up): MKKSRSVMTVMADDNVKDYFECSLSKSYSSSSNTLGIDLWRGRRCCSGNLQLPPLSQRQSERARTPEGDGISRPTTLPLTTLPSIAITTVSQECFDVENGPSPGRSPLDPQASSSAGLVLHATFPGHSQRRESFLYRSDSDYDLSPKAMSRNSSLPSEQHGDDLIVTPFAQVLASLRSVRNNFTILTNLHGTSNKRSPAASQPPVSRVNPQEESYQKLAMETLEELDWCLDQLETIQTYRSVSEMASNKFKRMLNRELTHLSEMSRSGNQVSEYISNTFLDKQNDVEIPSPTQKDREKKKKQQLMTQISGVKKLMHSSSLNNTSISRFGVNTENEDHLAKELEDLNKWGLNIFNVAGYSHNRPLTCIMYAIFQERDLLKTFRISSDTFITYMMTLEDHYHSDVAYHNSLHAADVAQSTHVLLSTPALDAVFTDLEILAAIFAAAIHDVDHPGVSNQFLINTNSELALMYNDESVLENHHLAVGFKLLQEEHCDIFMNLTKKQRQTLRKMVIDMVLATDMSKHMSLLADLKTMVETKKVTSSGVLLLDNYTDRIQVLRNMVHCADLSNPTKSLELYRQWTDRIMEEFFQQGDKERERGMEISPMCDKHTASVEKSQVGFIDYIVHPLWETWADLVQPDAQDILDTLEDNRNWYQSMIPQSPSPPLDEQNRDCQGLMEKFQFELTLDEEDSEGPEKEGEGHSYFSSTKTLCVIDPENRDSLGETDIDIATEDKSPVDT
Sequence of Glucocorticoid receptor (Homo sapiens) (P04150 whole entry, looked up, the tested form may be a part): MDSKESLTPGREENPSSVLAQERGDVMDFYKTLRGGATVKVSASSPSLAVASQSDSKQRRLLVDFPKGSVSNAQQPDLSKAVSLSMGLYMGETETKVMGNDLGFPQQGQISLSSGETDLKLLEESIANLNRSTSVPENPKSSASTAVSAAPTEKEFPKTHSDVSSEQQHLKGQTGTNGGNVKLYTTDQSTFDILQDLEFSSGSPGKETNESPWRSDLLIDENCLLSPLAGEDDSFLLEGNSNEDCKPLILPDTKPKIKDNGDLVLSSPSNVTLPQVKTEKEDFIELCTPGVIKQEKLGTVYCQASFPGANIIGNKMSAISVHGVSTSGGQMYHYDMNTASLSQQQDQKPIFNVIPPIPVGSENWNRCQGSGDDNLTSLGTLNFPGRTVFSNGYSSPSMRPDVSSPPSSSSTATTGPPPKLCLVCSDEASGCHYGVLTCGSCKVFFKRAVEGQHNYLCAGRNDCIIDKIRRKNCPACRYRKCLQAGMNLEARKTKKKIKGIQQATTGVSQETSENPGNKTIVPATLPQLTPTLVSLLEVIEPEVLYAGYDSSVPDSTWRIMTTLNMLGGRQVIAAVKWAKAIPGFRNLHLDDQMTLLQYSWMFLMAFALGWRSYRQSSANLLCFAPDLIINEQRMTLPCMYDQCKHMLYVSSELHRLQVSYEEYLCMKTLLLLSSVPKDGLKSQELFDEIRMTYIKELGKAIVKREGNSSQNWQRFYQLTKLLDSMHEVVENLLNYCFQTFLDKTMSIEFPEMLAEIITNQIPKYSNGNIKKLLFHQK
Sequence of Lysosomal acid glucosylceramidase (Homo sapiens) (P04062 whole entry, looked up): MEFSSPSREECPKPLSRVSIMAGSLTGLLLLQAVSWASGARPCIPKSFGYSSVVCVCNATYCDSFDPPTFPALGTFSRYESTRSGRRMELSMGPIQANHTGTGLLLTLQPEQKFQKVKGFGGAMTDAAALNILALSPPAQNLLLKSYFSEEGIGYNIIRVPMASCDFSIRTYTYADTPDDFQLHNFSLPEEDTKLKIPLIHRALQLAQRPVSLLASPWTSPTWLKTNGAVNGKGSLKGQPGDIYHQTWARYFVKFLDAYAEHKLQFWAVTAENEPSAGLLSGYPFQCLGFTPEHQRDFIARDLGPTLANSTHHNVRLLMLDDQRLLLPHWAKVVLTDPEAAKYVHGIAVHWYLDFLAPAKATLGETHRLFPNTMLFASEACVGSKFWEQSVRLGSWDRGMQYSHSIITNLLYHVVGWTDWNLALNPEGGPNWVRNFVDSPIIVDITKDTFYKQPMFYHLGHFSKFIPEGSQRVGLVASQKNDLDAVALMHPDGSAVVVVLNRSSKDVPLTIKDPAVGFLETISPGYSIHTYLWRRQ
Sequence of Ubiquitin carboxyl-terminal hydrolase 1 (Homo sapiens) (O94782 whole entry, looked up): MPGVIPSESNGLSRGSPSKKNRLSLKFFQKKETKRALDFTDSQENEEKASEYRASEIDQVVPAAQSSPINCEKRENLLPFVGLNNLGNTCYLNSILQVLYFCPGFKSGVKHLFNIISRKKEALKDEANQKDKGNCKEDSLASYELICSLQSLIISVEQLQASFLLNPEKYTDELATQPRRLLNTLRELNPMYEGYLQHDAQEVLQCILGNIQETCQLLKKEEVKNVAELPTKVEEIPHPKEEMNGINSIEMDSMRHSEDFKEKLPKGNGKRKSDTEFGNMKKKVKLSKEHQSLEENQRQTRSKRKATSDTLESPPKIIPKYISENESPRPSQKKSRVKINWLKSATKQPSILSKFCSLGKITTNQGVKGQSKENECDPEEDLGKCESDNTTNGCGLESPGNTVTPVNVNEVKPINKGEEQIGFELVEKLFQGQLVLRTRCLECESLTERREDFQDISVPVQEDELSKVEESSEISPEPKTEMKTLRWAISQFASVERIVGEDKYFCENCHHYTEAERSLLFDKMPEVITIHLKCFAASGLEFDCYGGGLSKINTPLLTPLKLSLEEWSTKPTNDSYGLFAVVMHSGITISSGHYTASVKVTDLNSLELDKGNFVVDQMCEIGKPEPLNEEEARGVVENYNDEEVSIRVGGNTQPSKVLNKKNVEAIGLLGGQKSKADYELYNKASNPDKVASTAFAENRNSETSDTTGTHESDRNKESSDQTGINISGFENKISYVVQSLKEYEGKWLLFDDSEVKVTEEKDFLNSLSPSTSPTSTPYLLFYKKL

In the case of `COc1ccc(C(=O)N2CCC3(CCCN(C(c4ccccc4)c4ccccc4)C3)CC2)cc1`, the Potency was > 11.4 µM (inactive) in [1] and > 46 µM (inactive) in assay [3]. Moreover, the activity, negative = inhibition in [2] is 18.3% (inactive). Further, the Potency entry in assay [4] is “inactive”. Also, the activity change, negative = inhibition in assay [5] is -5.74% (inactive). Moreover, the max response in [5] (setting [16]) is 2.37%; in assay [5] (setting [17]), -2.89%. For the same compound, in [6], the outcome was inactive.

As for `O=C(Nc1cccc(F)c1)N1CC2(CCN(C(=O)c3cnccn3)CC2)C1`, the values for the activity change, negative = inhibition in [7], in assay [9] and in assay [5] were -4.36% (inactive), 20.8% (inactive) and 6.82% (inactive), respectively. The Potency result in [8], in assay [4] and in assay [10] was “inactive” throughout. Further, the activity, negative = inhibition in [2] is -2.15% (inactive). For the same compound, the Potency in [3] was > 46 µM (inactive). For the same compound, the max response in assay [5] (setting [16]) came to 10.6%; in assay [5] (setting [17]), 20.5%. For the same compound, in assay [6], the result was inactive.

For the compound `Cc1cccc(CNc2nc(-c3c(C)noc3C)nc3ccccc23)c1`, the Potency is > 11.4 µM (inactive) in assay [1], > 46 µM (inactive) in assay [11] and > 46 µM (inactive) in [3]. For the same compound, the activity, negative = inhibition in assay [2] is -28.8% (inactive). For the same compound, the Potency entry in assay [4] and in assay [12] was “inactive” throughout. The activity change, negative = inhibition in assay [5] was 11.8% (inactive). The max response in assay [5] (setting [16]) is -6.95%; in assay [5] (setting [17]), 4.27%. The outcome in [6] was inactive.

Regarding `CS(=O)(=O)Nc1cccc(-c2nc(NCCN3CCOCC3)c3ccccc3n2)c1`, the figures for the activity change, negative = inhibition in [7] and in assay [5] were -21.3% (inactive) and 9.69% (inactive), respectively. Also, the Potency was 25.1 µM (active) in [8], > 46 µM (inactive) in [11] and > 46 µM (inactive) in [3]. For the same compound, the activity, negative = inhibition in assay [2] was -7.39% (inactive). Further, the Potency result in [4], in [10], in assay [13] and in assay [12] was “inactive” throughout. Also, the max response in [5] (setting [16]) is -5.53%; in assay [5] (setting [17]), 2.51%. In [6], the outcome was inactive.

`CN(C)C(=O)c1ccc(-c2cncnc2NCc2cccs2)cc1`: the activity change, negative = inhibition in [7] is 8.21% (inactive); in assay [9] it was 6.04% (inactive); in assay [5] it was 6.52% (inactive). The Potency in [8] was 20 µM (active); in assay [11], > 46 µM (inactive); in assay [3], > 46 µM (inactive); in [14] it was 3.16 µM (active). For the same compound, the activity, negative = inhibition in assay [2] was 17.8% (inactive). Also, the Potency result in assay [4], in assay [10], in [13], in [12] and in assay [15] was “inactive” in each case. The max response in [5] (setting [16]) worked out at 22.2%; in assay [5] (setting [17]) it was 27.8%. For the same compound, in [6], the outcome was inactive.

Take `CS(=O)(=O)Nc1cccc(-c2nccc(-n3ccnc3)n2)c1`: the values for the activity change, negative = inhibition in assay [7], in assay [9] and in assay [5] were -9.45% (inactive), -0.156% (inactive) and 2.72% (inactive), respectively. Moreover, the Potency is 0.2 µM (active) in assay [8], > 46 µM (inactive) in assay [11], > 46 µM (inactive) in assay [3] and 1.58 µM (active) in [14]. In addition, in [2], the activity, negative = inhibition was 0.985% (inactive). Further, the Potency entry in assay [4], in [13], in assay [12] and in assay [15] was “inactive” each time. The results for the max response in assay [5] (setting [16]) and in assay [5] (setting [17]) were 1.42% and 5%, respectively. Further, the result in [6] was inactive.

Regarding `Cc1cccc(CNc2ncnc3ccc(-c4c(C)noc4C)cc23)c1`, the activity change, negative = inhibition was 14.8% (inactive) in assay [7] and -3.45% (inactive) in [5]. Further, the Potency in assay [8] is 5.01 µM (active); in assay [11], > 46 µM (inactive); in assay [3], > 46 µM (inactive); in assay [14], 0.794 µM (active). The Potency entry in assay [4], in [13] and in assay [12] was “inactive” throughout. The max response in assay [5] (setting [16]) was -9.91%; in [5] (setting [17]), -10.6%. Moreover, the outcome in [6] was inactive.
